# Rows were chosen to be rich in hits. Some 2.2% of all compounds tested hit in one or more screens of this group.
# IEC-6 cytotox: counter-screen for KLF5 inhibitors: cytotoxicity in IEC-6 cells; inhibition, % at 5 µM; IEC-6 cytotoxicity, luminescence viability; actives 0.78% (n = 290,000);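 note: 0% = plate median of test compound wells and 100% = cytotoxic reference compound wells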
# Ba/F3 V617F tox: lowers viability of Ba/F3 cells expressing EpoR and JAK2V617F; ATP luminescence; inhibition, % at 5.6 µM; actives 1.1% (n = 220,000);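 active = inhibition above the campaign mean plus 3 SD over all tested compounds, cut at about 24% in these data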;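 note: cytokine-independent growth of Ba/F3 cells driven by EpoR plus mutant JAK2; 0% = DMSO-treated cells and 100% = JAK inhibitor I control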
# BaF3 parental: parental Ba/F3 viability inhibition as JAK2V617F counter-screen; CellTiter-Glo ATP luminescence; inhibition, % at 5.6 µM; actives 1.1% (n = 220,000); AID 1486;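 active = inhibition above a per-campaign cutoff, the mean inhibition of all tested compounds plus 3 SD, cut at about 27% in these data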;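 note: 0% = DMSO wells and 100% = JAK Inhibitor I control wells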
# APP transl inh: APP translation inhibition. inhibition, % at 2 µM. AID 1285. SH-SY5Y APP 5'UTR-luciferase reporter, luminescence. actives 0.82% (n = 190,000);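 active = inhibition above a set limit, derived from the sample mean plus 3 SD, cut at about 45% in these data; inconclusive = one replicate passes the limit while the other fails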
# aSyn UTR inh: MLPCN primary screen, SNCA 5' untranslated region; actives 0.82% (n = 300,000); inhibition, % (tested at 7.5 µM); alpha-synuclein 5'UTR reporter, inhibitor activity; in the data active = inhibition above about 60%; inconclusive = no clear call, values can overlap the other calls;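 note: H4 neuroglioblastoma cells stably carrying SNCA 5'UTR luciferase fusion; 0% = DMSO wells and 100% = positive control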
# KLF5 inh: inhibitors of KLF5 expression. DLD-1 KLF5 promoter-luciferase reporter, luminescence. inhibition, % at 5 µM. actives 0.23% (n = 290,000). AID 1700;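 active = inhibition above a per-plate limit of that plate's mean compound inhibition plus 3 SD, cut at about 60% in these data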;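 note: 0% = DMSO wells and 100% = LY294002 at 200 µM; higher means less KLF5 promoter-driven luciferase light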
# IEC-6 tox confirm: confirmation of cytotoxic compounds in rat IEC-6 intestinal epithelial cells. shares compounds with IEC-6 cytotox. IEC-6 rat intestinal epithelial viability, luminescence. inhibition, % at 5 µM. actives 63% (n = 1,900);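 note: 0% = vehicle and 100% = reference cytotoxic drug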
# * marks the source's active call; other numbers are inactive results; ? = inconclusive; . = no result shown. Cut-off read from the data, not from the text of the source, unless noted: active = inhibition above about 22%; inactive = the rest.
SMILES,IEC-6 cytotox,Ba/F3 V617F tox,BaF3 parental,APP transl inh,aSyn UTR inh,KLF5 inh,IEC-6 tox confirm
Cc1ccc(OCC(=O)N(Cc2ccccc2)c2c(N)n(Cc3ccccc3)c(=O)[nH]c2=O)c(C)c1,.,.,.,.,-12,.,.
CC(C)OC(=O)Nc1ccc2c(c1)N(C(=O)N1CCN(C)CC1)c1ccccc1CC2,35*,25*,29*,.,-62,-55,21
CCCCCCC(=O)Nc1ccc(C(=O)N2CCCC2)cc1,-1,-3,4,12,23,0,.
Cc1ccc2nc(C)c(CN3CCN(c4ccc([N+](=O)[O-])cc4Cl)CC3)n2c1,26*,.,.,.,52,-7,47*
CN1CCc2nc(NC(=O)COc3ccc4ccccc4c3)sc2C1,38*,9,8,8,-6,-14,18
O=[N+]([O-])c1ccc(-n2nnnc2-c2ccccc2)c([N+](=O)[O-])c1,32*,69*,30*,-4,-2,-37,5
CCCCCCCCCn1c2c(c(=N)c3c1CCC3)CCC2,44*,98*,91*,18,86*,52,50*
O=C(CSc1nc(-c2ccco2)cc(C(F)(F)F)n1)Nc1cccnc1,29*,6,3,-12,-14,12,13
COc1ccc(C(=O)CSc2ncnc3nc[nH]c23)cc1,-4,0,4,.,-16,-32,.
CCc1nnc(NC(=O)c2nc(S(=O)(=O)Cc3ccccc3)ncc2Cl)s1,34*,.,.,.,-24,9,7
C#CC(=O)N(c1ccc(OC)c(OC)c1)C(C(=O)NC1CCCC1)c1cccs1 (configuration not stated),100*,99*,52*,17,36,-2,79*
CC(C)CCn1c(=O)c2ccccc2n2c(CCC(=O)NCC3CCCO3)nnc12 (configuration not stated),6,.,.,.,-4,-16,.
Cn1cnc(Sc2ncnc3nc[nH]c23)c1[N+](=O)[O-],39*,59*,36*,.,31,-17,36*
Cc1ccnc(Nc2nc(-c3ccc(O)c(O)c3)cs2)c1,36*,.,.,.,-148,-86,18
COc1ccccc1CNC(=O)CCCC(=O)n1nc(C)c2ccccc21,-8,.,.,.,-16,-32,.
O=C(Nc1ccc(Cl)c(Cl)c1)Nc1ccon1,74*,.,.,.,-69,17,58*
Cc1cc(Sc2nc(NC(C)C)nc(NC(C)C)n2)nc(Cl)n1,4,2,1,-8,-44,-20,.
CCCC1COC(Cn2cncn2)(c2ccc(C)cc2)O1 (configuration not stated),1,2,4,9,11,-5,.
O=C(CCSc1ccccc1)NNC(=O)c1ccccc1F,.,.,.,.,-4,.,.
O=C(NCCC(=O)N1CCc2ccccc21)c1ccco1,-3,.,.,.,-59,-54,.
CN(CC1CCCO1)S(=O)(=O)c1ccc(C(=O)Nc2nc(-c3ccccn3)cs2)cc1 (configuration not stated),57*,70*,61*,74*,.,56,52*
COc1ccccc1CNS(=O)(=O)c1ccc(-c2cnc(C3CC3)o2)cc1,69*,.,.,.,61,55,54*
O=C1CC(c2ccccc2)CC(O)=C1C=NCc1ccccc1Cl (configuration not stated),31*,43*,29*,61*,-6,51,30*
CCN(c1ccccc1)S(=O)(=O)c1ccc(Cl)c(NC(=O)COC(=O)c2cc(O)c3ccccc3c2O)c1,32*,-3,-3,.,13,8,7
Cc1ccc(/C=N/NC(=O)c2n[nH]c3c2CCCC3)cc1,88*,93*,93*,.,77*,60,83*
SMILES,IEC-6 cytotox,Ba/F3 V617F tox,BaF3 parental,APP transl inh,aSyn UTR inh,KLF5 inh,IEC-6 tox confirm
CC(=O)NC(c1ccc(C)cc1)c1cc([N+](=O)[O-])c2cccnc2c1O (configuration not stated),-4,-3,7,6,55,-37,.
Cc1cc2oc(=O)cc(Cn3ccnc3)c2cc1Cl,5,.,.,.,7,-29,.
c1ccc(CNc2ncnc3c2cnn3Cc2ccccc2)cc1,27*,27*,33*,2,15,1,35*
COc1ccc(CNC(=O)C2CC(c3ccccc3C(F)(F)F)=NO2)cc1 (configuration not stated),.,.,.,.,10,.,.
CC(C)(C)c1cccc(C2(O)C(=O)c3ccccc3C2=O)c1O,6,-5,2,.,10,-1,.
Cc1ccc(C(=O)N2CCN(S(=O)(=O)c3ccc(Br)cc3)CC2)o1,-5,.,.,.,-13,3,.
Cc1ccc2cc(CN(Cc3ccco3)S(=O)(=O)c3c(C)ccc4nsnc34)c(=O)[nH]c2c1,4,3,5,1,48,27,.
O=C(Nc1cc(S(=O)(=O)Nc2ccc(Cl)cc2)ccc1N1CCCCC1)c1ccc(F)cc1,3,-3,-1,0,-3,-10,.
O=C(CCn1c(=O)oc2ccccc21)N1CCN(c2ccccc2Cl)CC1,23*,13,16,-3,-18,32,40*
COc1cc2ncnc(NCc3cccc(Cl)c3)c2cc1OC,33*,1,2,10,17,7,37*
Cc1ccccc1OCC(O)CNC1CCC(NCC(O)COc2ccccc2C)CC1 (configuration not stated),101*,.,.,.,99*,-34,101*
Cc1nnc(N/N=C/c2cccc(OCc3ccc(Cl)c(Cl)c3)c2)n1N,98*,5,6,-36,-83,-137,4
O=C(NCc1ccccc1)c1cc[n+](Cc2ccccc2)cc1,2,0,5,10,8,-12,.
C/C(=N\NC(=O)CN1CCCCC1)c1ccccc1O,42*,.,.,.,46,-10,19
CCC1=Nc2cc(C(=O)NCC3CCCO3)ccc2Sc2ccc(Cl)cc21 (configuration not stated),35*,5,6,.,-74,19,38*
CC(=O)c1ccc(NC(=S)Nc2cccc3ccccc23)cc1,63*,.,.,.,-47,-70,6
CCCOc1ccccc1C1CC(=O)NC2=C1C(=O)CCC2 (configuration not stated),37*,18,28*,21,32,-6,33*
Nc1c(N(CCC2=CCCCC2)C(=O)c2ccco2)c(=O)[nH]c(=O)n1Cc1ccccc1,.,.,.,.,-5,.,.
CCN(CC)CCNC(=O)c1cc2c(-c3ccc(Cl)cc3)nn(C)c2s1,9,3,8,9,-43,-12,.
c1ccc(-c2cn(C[C@H]3CC[C@H](Cn4cc(-c5ccccn5)nn4)O3)nn2)nc1,1,.,.,.,0,-14,.
Clc1ccc(C2=C3CCCCn4c(-c5ccccc5)c[n+](c43)C2)cc1,-10,-4,1,1,15,7,.
COc1ccc(-c2c(C#N)c(N)nc3c2CCc2ccccc2-3)cc1OC,34*,22,10,19,-40,22,24*
Cc1ccc(CNC(=O)c2ccc(N3CCCC3=O)cc2)cc1,0,-5,4,2,-21,12,.

# Screens from PubChem BioAssay.
